Rows were chosen to be rich in hits. Some 2.5% of all compounds tested hit in one or more screens of this group.
ASK1 inh – human ASK1 kinase inhibition, primary screen; inhibition, % at 7.44 µM; AlphaScreen MKK6 phosphorylation by ASK1, luminescence; hit rate 0.99% among 22,000; AID 1159602; Q99683; in the data active = inhibition above about 35%;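 note: 0% = median of compound wells and 100% = no enzyme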
ULK1 inh – inhibitors of human ULK1 kinase; O75385; AlphaScreen Atg13 phosphorylation by ULK1, luminescence; inhibition, % at 5.96 µM; hit rate 1.9% among 30,000; AID 1259251; in the data active = inhibition above about 43%;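 note: 0% = median of compound wells and 100% = no enzyme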
* marks the source's active call; other numbers are inactive results; nt = not tested or not shown.

SMILES	ASK1 inh	ULK1 inh
O=C(/C=C/c1cccc(Cl)c1)Nc1ccc2[nH]ncc2c1	5	6
Nc1nc(Nc2ccc(N3CCOCC3)cc2)nc2c1ncn2-c1ccsc1	15	28
CC(=O)Nc1ccc(Nc2nc(NCCCN3CCCC3=O)ncc2C)cc1	-14	35
CN1CCN(c2ccc(Nc3cc(Nc4ccccc4C(N)=O)ccn3)cc2)CC1	7	40
O=C(NC1CC1)c1ccc(-c2cc(C(=O)NC3CC3)ccn2)cc1	-20	4
Cc1cc(NCCc2ccc(O)cc2)nc(-c2ccc(N3CCN(C)CC3)cc2)n1	2	14
CCOc1ccc(S(=O)(=O)Nc2ccc(-c3cn4ccc(C)nc4n3)cc2)c(OCC)c1	nt	-5
c1ccc(CN2CCC(Nc3ncnc4nc(Nc5ccncn5)[nH]c34)CC2)cc1	5	55*
FC(F)(F)c1cccc(CNc2ccnc(Nc3ccccc3)n2)c1	-1	-20
Nc1nc(Cl)cc(Nc2ccc(N3CCOCC3)cc2)n1	2	-1
CC(=O)Nc1ccc(NC(=O)c2ccnc(-c3csc4ccccc34)c2)cc1	3	-11
COc1ccc2c(c1)C[C@H](C(=O)Nc1ccc(-c3cn[nH]c3)cc1OC1CCOCC1)NC2	-5	-5
Cc1cc(Nc2ccccc2)nc(Nc2ccc(N3CCOCC3)cc2)n1	19	-4
O=C1c2ccccc2-c2n[nH]c3cccc1c23	-43	76*
CN(C)c1ccc(O)c2c1C[C@H]1C[C@H]3[C@H](N(C)C)C(=O)C(C(N)=O)=C(O)[C@@]3(O)C(=O)C1=C2O	nt	10
CNC(=O)c1cc(F)ccc1Nc1cc(Nc2cc(-c3cncnc3)nc(C)n2)ncc1C(F)(F)F	9	58*
OCC1CCCN1c1nc(Nc2ccc(N3CCOCC3)cc2)c2ncn(C3CCCCC3)c2n1 (stereo unspecified)	30	53*
COC(=O)[C@@H](N)Cc1ccc(O)c(O)c1	nt	14
c1cc(Nc2ccc(N3CCOCC3)cc2)cc(Nc2ccc(N3CCOCC3)cc2)n1	29	6
CCCNc1nc(Nc2ccc(N3CCOCC3)cc2)nc2nc[nH]c12	-10	42
CC(C)N(CCNc1nc(Nc2ccncn2)nc2c1ncn2C1CCCCC1)C(C)C	-12	-3
CC(=O)c1cccc(-c2cncc(C(=O)NCCN3CCOCC3)c2)c1	-2	-5
O=C(NCc1ccccc1)c1ccccc1Nc1ccnc(Nc2ccc(N3CCOCC3)cc2)c1	13	2
Cc1[nH]ncc1-c1ccc2cnc(Nc3ccc(-n4cnc(N5CCOCC5)n4)cc3)nc2c1	-45	76*
Cc1noc(C)c1-c1nc(Nc2ccccc2)c2ncn(-c3ccccc3)c2n1	0	4
SMILES	ASK1 inh	ULK1 inh
Cc1ccc(-c2cccc3cnc(Nc4ccc(C(=O)N5CCOCC5)cc4)nc23)cn1	-14	58*
COc1ccc(CCNc2nc(Nc3ccc(C(F)(F)F)cc3)nc3c2ncn3Cc2ccc(C(F)(F)F)cc2)cc1	4	-17
CC(C)n1cnc2c(Nc3ccc(N4CCOCC4)cc3)nc(NCc3ccc4c(c3)OCO4)nc21	35	7
NC(=O)c1cnccc1Nc1ccnc(Nc2ccc(N3CCOCC3)cc2)c1	8	44*
Cc1cnnn1-c1ccc(Nc2nccc(-c3ccc(NS(C)(=O)=O)cc3)n2)cc1	6	49*
CC(=O)Nc1ccc(Nc2nc(Nc3ncccn3)nc3c2ncn3C(C)C)cc1	3	47*
O=C(NCCOc1ccccc1)c1cccc(Nc2ccccc2)n1	6	-26
Fc1cc(-c2nc(Nc3ccc(CN4CCCCC4)cc3)ncc2F)cc(N2CCOCC2)c1	10	44*
CN1CCc2cccc3c2[C@H]1Cc1ccc(O)c(O)c1-3	nt	46*
c1cncc(CNc2nc(Nc3ccncc3)nc3c2ncn3C2CCCCC2)c1	-6	-7
COc1cc(Nc2nc(Nc3cc(OC)c(OC)c(OC)c3)c3ncn(Cc4ccc(C(F)(F)F)cc4)c3n2)cc(OC)c1OC	19	-19
COc1ccc(CCNc2nc(N3CCN(Cc4ccc5c(c4)OCO5)CC3)nc3c2ncn3Cc2ccc(C(F)(F)F)cc2)cc1	22	-13
Cn1cc(-c2ccc3cnc(Nc4ccc(-n5cnc(N6CCOCC6)n5)cc4)nc3c2Cl)cn1	-18	47*
CN(C)c1ncn(-c2ccc(Nc3nccc(-c4cncc(N5CCOCC5)c4)n3)cc2)n1	23	7
Cn1cc(-c2ccc3cnc(Nc4ccc(-n5cnc(N6CCOCC6)n5)cc4)nc3c2-c2ccccc2)cn1	-17	-78
c1cn(-c2ccc(Nc3nccc(-c4cncc(N5CCOCC5)c4)n3)cc2)cn1	-14	34
FC(F)(F)c1ccc(Cn2cnc3c(Nc4ccccc4)nc(Nc4ccc(N5CCOCC5)cc4)nc32)cc1	28	-18
CC(=O)Nc1ccc(Nc2nc(NCc3cccnc3)nc3c2ncn3C(C)C)cc1	5	68*
NC(=O)c1ccc(-c2nc3ccc(C(=O)NCCc4ccc(O)cc4)cc3s2)cc1	-6	-5
FC(F)(F)c1cnc(Nc2ccccn2)cc1Nc1ccccn1	17	50*
